Experimental data: PubChem BioAssay AID1458 (National Center for Advancing Translational Sciences (NCATS), 2008)
The campaign covered roughly 210,000 compounds. About 5,900 (2.8%) were called active. Not shown: some 5% with an inconclusive outcome. The call rests on the fitted dose curve; in most records, active means well fitted activation curve with a large enough effect; inconclusive means small, poorly fitted or top-dose-only effect; inactive means no such curve, though single readings can be large or run the other way. This excerpt belongs to a sample that is enriched for actives.

Experiment: qHTS Assay for Enhancers of SMN2 Splice Variant Expression; further: nearly all actives have a fitted effect of over 55% in size; on activity change, positive = activation: % of control where 0% means no effect
Settings: HEK293 SMN2-luciferase splicing reporter, luminescence, 30-36 h; series mostly up to 46.1 µM; activity change, positive = activation: at the top concentration
Text: NIH Chemical Genomics Center [NCGC] NIH Molecular Libraries Probe Production centers Network [MLPCN] MLPCN Grant: R03 MH084179-01 Assay Submitter (PI): Elliot Androphy NCGC Assay Overview: Spinal muscular atrophy (SMA) is caused by insufficient levels of the survival motor neuron protein SMN. The SMN locus on chromosome 5q13 contains two inverted copies of SMN called SMN1 and SMN2 which are 99% identical at the amino acid level. SMN1 is a fully functional protein and SMN2 skips exon 7 90% of the time. Skipping of exon 7 produces non-functional protein product. 10% of the SMN2 protein includes exon 7 and is fully functional. In the SMA disease state, mutations in the SMN1 locus are the cause of the disease state. Because only 10% of SMN2 is of the fully functional form, it is not sufficient to overcome the deficiency produced by the loss of the SMN1 product. A therapy that either increase the amount of SMN2 product made or to increase the inclusion of exon 7 has been proposed for the treatment of SMA. We have designed an assay to identify small molecules that can increase the amount of functional SMN2 product by appending a luciferase reporter gene after the native SMN2 gene, such that inclusion of exon 7 in the expressed product places the luciferase sequence in frame, thus generating functional luciferase enzyme.
NCGC Assay Protocol Summary: This screen utilizes a luciferase reporter gene assay, combining the promoter and splicing based cassettes in tandem with the major portion of the native SMN2 cDNA, and then transfected into HEK293 cells. Compounds that increase luciferase signal presumably enhance expression of the functional SMN2 splice variant. Passaging media contained DMEM w/ glutamax (+phenol red) 10% FCS, 1x pen/strep, 200 ug/ml hygro, 1x sodium pyruvate. Assay media contained DMEM w/ glutamax (-phenol red) 10% FCS, 1x pen strep, 1x pyruvate Sequence, Parameter, Value, Description (1) Cells, […], 2000 cells/well, 1536 TC treated White solid bottom plate (2) Time, 10-12 hours, 37C 5% CO2 (3) Compound, 23 nl, MLSMR Library (4) Control Compound, 23 nL, Sodium butyrate st 4.5mM (final) conc (5) Time, 30-36 hours, 37C 5% CO2 (6) Reagent, 3 ul, One Glo (TM) from Promega (7) Time, 5-15 minutes, Room temp (8) Detector, Viewlux: luminescent read, 60 second integration, high speed 2x binning Keywords: Spinal muscular atrophy, SMA, SMN2, high throughput screening, MLSMR, MLPCN, NIH Roadmap, qHTS and NCGC
Potency means the concentration at half of the fitted maximal effect.

Activity change, positive = activation, inactive:
COc1ccc(-c2nnco2)cc1OC -2.06%
Cc1ccc(S(=O)(=O)N(C)CC(=O)NC2CCCC2)cc1 -21.5%
Cc1ccc(Cl)cc1N1CCN(C(=O)C2CCC(CNS(=O)(=O)c3cccs3)CC2)CC1 (stereo not drawn) -13.3%
CCc1cc2c(cc3c(=O)n(CC(=O)N4CCN(c5cc(Cl)ccc5C)CC4)nc(CC)n32)s1 -1.27%
COc1ccc(CNC(=O)c2cc3c(=O)[nH]c4ccc(C)cc4c3s2)c(OC)c1 2.14%
Cc1cccc2c1-c1sc(C(=O)Nc3ccc(F)cc3F)cc1CO2 -7.99%
CCc1ccccc1NC(=O)c1ccc2c(c1)CCN2S(C)(=O)=O 6.29%
COC(=O)C1=C(c2ccccc2)c2ccccc2S(=O)(=O)N1CC(=O)Nc1ccccc1C(F)(F)F 8.62%
Cc1ccc(S(=O)(=O)N(Cc2nc(-c3ccc(Cl)cc3)no2)C2CCCCC2)cc1 -9.98%
N#Cc1cccc(NC(=O)COC(=O)c2ccccc2C(=O)c2ccc(Cl)c([N+](=O)[O-])c2)c1 -115%
CCCCN(C)CCNC(=O)C1CCCN(S(=O)(=O)c2cccc3nsnc23)C1 (stereo not drawn) -0.0075%
Fc1ccc2c(c1)C(c1cccnc1)=NNC(c1cccs1)=N2 -11.3%
COc1ccc(C(=O)CSc2nccc(=O)[nH]2)cc1 -3.01%
CCOc1ccc(C(=O)/C=C/c2cn(CC(O)CN3CCCCCC3)c3ccccc23)cc1 (stereo not drawn) -12.8%
CCOc1ccc(C(=O)c2cn(Cc3ccccc3OC)c3ccc(F)cc3c2=O)cc1 6.96%
COc1ccc(N2CCN(C(=O)c3cn(C)c4ccc(S(=O)(=O)N5CCOCC5)cc4c3=O)CC2)cc1 -4.72%
COc1cccc(OC)c1C(=O)Nc1nnc(C(C)C)s1 -3.99%
Cc1ccc(C)c(CN2C(=O)c3ccccc3S(=O)c3ccc(C(=O)N4CCOCC4)cc32)c1 (stereo not drawn) -1.41%
CCOc1ccc(-c2cc3nc(C4CCN(C(=O)OC(C)(C)C)CC4)c(C(=O)Nc4cccc(CC)c4)cn3n2)cc1 6.72%
Cc1ccc(S(=O)(=O)NCC(=O)N(CC(=O)NC(C)(C)C)Cc2cccs2)cc1 2.37%
O=C(NNc1ncnc2c1cnn2-c1ccccc1)c1ccco1 -26.9%
O=C(CSc1oc(-c2ccco2)nc1S(=O)(=O)c1ccc(Cl)cc1)c1ccccc1 11.5%
Cc1cccc(-c2nnc(SCC(=O)N3CCCc4ccccc43)o2)c1 -8.01%

Potency, active:
COc1ccc2nc(Nc3nc4cc5c(cc4s3)OCCO5)sc2c1 20 µM
COc1ccccc1OCc1nc2ccccc2s1 3.16 µM
O=C(O)C1CCN(C(=O)OCc2ccccc2)CC1 17.8 µM
O=C(O)c1ccc(N/N=C/c2cn(-c3ccccc3)nc2-c2cccs2)cc1 7.94 µM
Cc1cc(NC(=O)CCC2COc3ccccc3O2)no1 (stereo not drawn) 12.6 µM
